From PubChem BioAssay (EPA / NIEHS)
Several values for one entry are separate records, joined by “and”; a condition that tells them apart may be missing. Equal entries are not always repeated. The source holds several records for some structures; these can differ, active in one and inactive in another. Activity calls are given as the source filed them. Rule for the calls: active = hit-call score of the fitted dose curve at least 0.9, where 1 is the maximum; inactive = score below 0.9.

What follows are compounds tested on Interleukin 17A (IL17A), IL17A (gene 3605) (assay: BSK_BT_xIL17A: BioMAP Diversity Plus: BT Assay for Interleukin 17A (IL17A) Biomarker Activity (AID 2284229)). Settings: primary human B cells with PBMC.
Procedure: BSK_BT is a cell-based, multiplexed-readout assay that uses B cell and peripheral blood mononuclear cells, a human vascular primary cell co-culture, with measurements taken at 24 hours after chemical dosing in a microplate: 96-well plate.BSK_BT_xIL17A is an assay component measured in the BSK_BT assay. It measures secreted IL-17A related to regulation of gene expression using LumineX xMAP technology.Data from the assay component BSK_BT_xIL17A was analyzed at the endpoint, BSK_BT_xIL17A, in the positive analysis fitting direction relative to DMSO as the negative control and baseline of activity. Using a type of cytokine quantitation reporter, gain or loss-of-signal activity can be used to understand protein changes. To generalize the intended target to other relatable targets, this assay endpoint is annotated to the 'cytokine' intended target family, where the subfamily is 'interleukins'.
The levels of cell surface (or secreted, indicated by the prefix "s") biomarker endpoints were measured by ELISA. Overt cytotoxicity to cells in confluent adherent cultures (all systems other than the BT system) was assessed by measuring total protein levels using sulforhodamine B (SRB) staining in parallel cultures at the time of biomarker measurements, indicated as SRB endpoints. For proliferation assays for adherent cell types, individual cell types are cultured at sub-confluence and relative cell numbers quantified by SRB staining at time points optimized for each system (48 h: 3C and CASM3C systems; 72 h: BT and HDF3CGF systems; 96 h: SAg system). SRB was performed by staining cells with 0.1% SRB after fixation with 10% TCA and reading wells at 560 nm.Viability and proliferation of PBMC (T cells) was quantified by Alamar Blue reduction for the SAg and BT systems. For PBMC viability (referred to as PBMC Cytotoxicity within the assay endpoint names), cells were plated (75,000/well in a 96-well plate) and then chemical samples added for 1 h before addition of activators, SEB and TSST-1 (20 ng/mL final concentration each). Cells were incubated for 90 h. Then, Alamar Blue (20 uL/well) (Invitrogen, Cat DAL1100) was added for 6 h, and the plates were read with a fluorescence microplate reader at 546/580 nm (excitation/emission). For PBMC proliferation, cells were plated and activated as above but incubated for only 16 h prior to addition of Alamar Blue. Plates were read after 6 h.

SMILES | outcome | AC50
OCC(F)(F)C(F)(F)C(F)(F)C(F)F | inactive | 
O=C(O)C(F)(F)C(F)(F)C(F)(F)C(F)(F)C(F)(F)C(F)(F)C(F)(F)C(F)(F)Cl | inactive | 
O=P(O)(O)OCCC(F)(F)C(F)(F)C(F)(F)C(F)(F)C(F)(F)C(F)(F)F | inactive | 20.2 µM (active)
OCCCC(F)(F)C(F)(F)C(F)(F)F | inactive | 
FC(F)(F)C(F)(F)C(F)(F)N(C(F)(F)C(F)(F)C(F)(F)F)C(F)(F)C(F)(F)C(F)(F)F | inactive | 
N=C(N)C(F)(F)C(F)(F)C(F)(F)C(F)(F)C(F)(F)C(F)(F)C(F)(F)F | inactive | 44.2 µM (active)
CS(C)(=O)=O | inactive | 
O=C(CC(=O)C(F)(F)C(F)(F)F)C(F)(F)F | inactive | 
CCCCCCC(C)OC(=O)CCCCC(=O)OC(C)CCCCCC (stereo not given) | inactive | 
CC(C)(C)C(=O)CC(=O)C(F)(F)C(F)(F)C(F)(F)F | inactive | 
CC(CCl)OP(=O)(OC(C)CCl)OC(C)CCl (stereo not given) | inactive | 
OCC(F)(F)C(F)(F)C(F)(F)C(F)(F)C(F)(F)C(F)F | inactive | 
C=C(C)C(=O)OCC(F)(F)C(F)(F)C(F)(F)F | inactive | 
COC(=O)CCC(F)(F)C(F)(F)C(F)(F)C(F)(F)F | inactive | 
NC(=O)C(F)(F)C(F)(F)C(F)(F)C(F)(F)F | inactive | 
O=S(=O)(O)C(F)(F)C(F)(F)C(F)(F)C(F)(F)C(F)(F)C(F)(F)C(F)(F)F | inactive | 
OCC(F)(F)C(F)(F)C(F)(F)F | inactive | 
C=CC(=O)OCC(F)(F)C(F)(F)C(F)(F)C(F)(F)COC(=O)C=C |  | 7.14 µM (active) and 8.58 µM (active)
CCCCOCCOCCOC(=O)CCCCC(=O)OCCOCCOCCCC | inactive | 

SMILES | outcome | AC50
O=C(O)C(F)(F)C(F)(F)C(F)F | inactive | 
O=S(=O)(OCCOC(F)(F)F)C(F)(F)F | inactive | 
FC(F)(Br)C(F)(F)C(F)(F)C(F)(F)C(F)(F)C(F)(F)Br | inactive | 
FC(F)(F)C(F)(F)C(F)(F)C(F)(F)C(F)(F)C(F)(F)CCS | inactive | 
FC(F)(F)C(F)(F)C(F)(F)C(F)(F)C(F)(F)C(F)(F)C(F)(F)Br | inactive | 
FC(F)(I)C(F)(F)C(F)(F)C(F)(F)I |  | 42.1 µM (active) and 50.4 µM (active) and 39.2 µM (active)
Oc1ccc(Nc2ccccc2)cc1 |  | 14.3 µM (active)
CCc1c(Br)c(Br)c(Br)c(Br)c1Br | inactive | 
FC(F)(F)C(F)(F)C(F)(F)C(F)(F)CCI | inactive | 
CCO[Si](CCC(F)(F)C(F)(F)C(F)(F)C(F)(F)C(F)(F)C(F)(F)F)(OCC)OCC | inactive | 
O=C(O)C(F)(F)C(F)(F)C(F)(F)C(F)(F)F | inactive | 
C=CC(F)(F)C(F)(F)C(F)(F)C(F)(F)C(F)(F)C(F)(F)C(F)(F)C(F)(F)C=C | inactive | 
FC(F)(F)C(F)(F)C(F)(F)C(F)(F)C(F)(F)C(F)(F)CC1CO1 (stereo not given) | inactive | 
Cc1ccc(S(=O)(=O)OCC(F)(F)C(F)(F)C(F)(F)C(F)(F)C(F)(F)C(F)F)cc1 | inactive | 
OCCCC(F)(F)C(F)(F)C(F)(F)C(F)(F)C(F)(F)C(F)(F)C(F)(F)F |  | 18.8 µM (active) and 36.4 µM (active)
O=S(=O)(OCC(F)F)C(F)(F)F | inactive | 
FC(F)(F)C(F)(F)C(F)(F)C(F)(F)C(F)(F)C(F)(F)C(F)(F)C(F)(F)CCS | inactive | 
FC(F)(F)C(F)(F)C(F)(F)C(F)(F)C(F)(F)CCI | inactive | 
CCCCCCCOC(=O)c1ccccc1C(=O)OCCCCCCC | inactive | 
